# Test results taken from ChEMBL document CHEMBL1961873, “Compounds: GSK PKIS; Assays: Nanosyn kinase panel” (2012).
# Tests used:
# [1] = biological target: T1, Inhibitor of nuclear factor kappa-B kinase subunit epsilon (Homo sapiens) (UniProt Q14164); settings: at 1 µM;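 note: reported values are averaged percent inhibition figures against human IKKε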
# T1 sequence (whole entry): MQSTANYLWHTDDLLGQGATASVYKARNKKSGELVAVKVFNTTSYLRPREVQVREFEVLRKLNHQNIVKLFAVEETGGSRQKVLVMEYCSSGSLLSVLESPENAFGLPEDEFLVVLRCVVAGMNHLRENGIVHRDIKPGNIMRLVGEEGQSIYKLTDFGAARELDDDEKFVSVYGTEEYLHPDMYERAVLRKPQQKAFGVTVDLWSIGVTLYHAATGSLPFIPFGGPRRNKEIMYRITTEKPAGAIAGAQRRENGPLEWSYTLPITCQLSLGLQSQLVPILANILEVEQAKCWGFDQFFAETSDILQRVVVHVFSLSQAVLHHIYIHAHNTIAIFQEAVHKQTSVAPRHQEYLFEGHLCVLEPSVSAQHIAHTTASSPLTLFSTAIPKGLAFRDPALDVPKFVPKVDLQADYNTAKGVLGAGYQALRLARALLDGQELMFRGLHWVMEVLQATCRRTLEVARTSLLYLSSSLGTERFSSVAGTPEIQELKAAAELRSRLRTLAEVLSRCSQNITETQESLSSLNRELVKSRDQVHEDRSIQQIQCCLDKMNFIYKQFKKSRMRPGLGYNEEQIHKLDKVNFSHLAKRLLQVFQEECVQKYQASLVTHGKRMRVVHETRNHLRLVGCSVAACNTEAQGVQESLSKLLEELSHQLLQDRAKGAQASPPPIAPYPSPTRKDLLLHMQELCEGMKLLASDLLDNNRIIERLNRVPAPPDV
# [2] = biological target: T2, Serine/threonine-protein kinase Nek1 (Homo sapiens) (UniProt Q96PY6); settings: at 0.1 µM
# T2 sequence (whole entry): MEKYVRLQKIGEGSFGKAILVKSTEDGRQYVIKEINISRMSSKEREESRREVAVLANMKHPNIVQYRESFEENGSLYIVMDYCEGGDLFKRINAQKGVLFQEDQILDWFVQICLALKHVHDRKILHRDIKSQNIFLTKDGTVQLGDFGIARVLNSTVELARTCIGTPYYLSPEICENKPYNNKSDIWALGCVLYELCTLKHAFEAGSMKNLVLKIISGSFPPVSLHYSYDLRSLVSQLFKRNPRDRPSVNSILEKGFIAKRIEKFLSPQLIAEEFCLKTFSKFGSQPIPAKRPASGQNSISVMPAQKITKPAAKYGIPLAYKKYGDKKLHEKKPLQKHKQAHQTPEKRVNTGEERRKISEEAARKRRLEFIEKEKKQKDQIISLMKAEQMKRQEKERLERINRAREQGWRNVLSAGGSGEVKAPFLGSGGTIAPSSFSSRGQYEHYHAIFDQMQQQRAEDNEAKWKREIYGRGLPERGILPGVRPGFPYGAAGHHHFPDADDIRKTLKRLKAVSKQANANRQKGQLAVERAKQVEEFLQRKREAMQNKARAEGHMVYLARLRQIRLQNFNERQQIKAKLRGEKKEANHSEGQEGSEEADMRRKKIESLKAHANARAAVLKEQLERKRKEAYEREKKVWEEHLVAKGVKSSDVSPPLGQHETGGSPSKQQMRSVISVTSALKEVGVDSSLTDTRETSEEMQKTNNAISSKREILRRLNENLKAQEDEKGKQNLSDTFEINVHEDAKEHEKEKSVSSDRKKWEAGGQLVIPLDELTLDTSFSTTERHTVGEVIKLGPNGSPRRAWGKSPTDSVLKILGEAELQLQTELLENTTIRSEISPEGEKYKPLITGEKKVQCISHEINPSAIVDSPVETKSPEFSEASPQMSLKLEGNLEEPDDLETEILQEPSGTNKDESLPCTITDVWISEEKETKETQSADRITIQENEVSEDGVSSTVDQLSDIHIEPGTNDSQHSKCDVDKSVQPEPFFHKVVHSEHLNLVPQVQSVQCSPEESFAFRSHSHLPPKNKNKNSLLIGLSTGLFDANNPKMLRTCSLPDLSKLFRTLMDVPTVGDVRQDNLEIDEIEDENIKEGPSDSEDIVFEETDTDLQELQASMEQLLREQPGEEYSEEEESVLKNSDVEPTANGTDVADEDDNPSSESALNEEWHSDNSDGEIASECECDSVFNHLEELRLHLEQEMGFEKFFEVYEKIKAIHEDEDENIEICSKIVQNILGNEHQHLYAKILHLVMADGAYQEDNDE
# [3] = biological target: T2, Serine/threonine-protein kinase Nek1 (Homo sapiens); settings: at 1 µM
# [4] = biological target: T3, Serine/threonine-protein kinase Nek2 (Homo sapiens) (UniProt P51955); settings: at 0.1 µM
# T3 sequence (whole entry): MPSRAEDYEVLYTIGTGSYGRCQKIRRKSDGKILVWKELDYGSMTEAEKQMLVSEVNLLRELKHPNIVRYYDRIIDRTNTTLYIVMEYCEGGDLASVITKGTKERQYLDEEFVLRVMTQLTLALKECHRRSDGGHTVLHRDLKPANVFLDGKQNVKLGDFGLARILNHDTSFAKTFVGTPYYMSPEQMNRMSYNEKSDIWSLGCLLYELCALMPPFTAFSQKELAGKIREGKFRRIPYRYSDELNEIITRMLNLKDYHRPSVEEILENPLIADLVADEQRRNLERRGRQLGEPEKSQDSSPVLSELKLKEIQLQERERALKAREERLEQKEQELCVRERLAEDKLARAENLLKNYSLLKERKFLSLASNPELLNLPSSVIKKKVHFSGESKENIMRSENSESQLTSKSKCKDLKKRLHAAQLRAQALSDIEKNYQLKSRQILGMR
# [5] = biological target: T3, Serine/threonine-protein kinase Nek2 (Homo sapiens); settings: at 1 µM
# [6] = biological target: Serine/threonine-protein kinase Nek6 (Homo sapiens) (UniProt Q9HC98); settings: at 0.1 µM
# Sequence of Serine/threonine-protein kinase Nek6 (Homo sapiens) (Q9HC98 whole entry): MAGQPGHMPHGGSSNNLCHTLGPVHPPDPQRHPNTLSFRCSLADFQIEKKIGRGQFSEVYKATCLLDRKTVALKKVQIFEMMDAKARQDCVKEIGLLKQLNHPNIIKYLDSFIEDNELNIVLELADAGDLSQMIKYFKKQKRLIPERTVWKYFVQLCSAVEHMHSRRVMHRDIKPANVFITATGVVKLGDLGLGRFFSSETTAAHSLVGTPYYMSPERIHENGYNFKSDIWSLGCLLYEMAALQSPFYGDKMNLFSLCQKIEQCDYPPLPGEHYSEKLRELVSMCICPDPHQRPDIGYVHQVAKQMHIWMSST
# [7] = biological target: Serine/threonine-protein kinase Nek6 (Homo sapiens) (UniProt Q9HC98); settings: at 1 µM
# [8] = biological target: Serine/threonine-protein kinase Nek7 (Homo sapiens) (UniProt Q8TDX7); settings: at 0.1 µM
# Sequence of Serine/threonine-protein kinase Nek7 (Homo sapiens) (Q8TDX7 whole entry, looked up): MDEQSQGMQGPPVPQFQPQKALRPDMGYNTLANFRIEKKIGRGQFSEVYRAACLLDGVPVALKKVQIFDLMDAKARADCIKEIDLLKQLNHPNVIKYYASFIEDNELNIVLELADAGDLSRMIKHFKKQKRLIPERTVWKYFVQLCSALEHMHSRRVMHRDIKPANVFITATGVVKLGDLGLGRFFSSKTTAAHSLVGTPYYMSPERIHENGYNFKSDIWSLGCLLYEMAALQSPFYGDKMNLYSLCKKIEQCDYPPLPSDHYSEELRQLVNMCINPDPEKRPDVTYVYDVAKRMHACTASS
# [9] = biological target: Serine/threonine-protein kinase Nek7 (Homo sapiens) (UniProt Q8TDX7); settings: at 1 µM
# [10] = biological target: T4, Serine/threonine-protein kinase Nek9 (Homo sapiens) (UniProt Q8TD19); settings: at 0.1 µM
# T4 sequence (whole entry): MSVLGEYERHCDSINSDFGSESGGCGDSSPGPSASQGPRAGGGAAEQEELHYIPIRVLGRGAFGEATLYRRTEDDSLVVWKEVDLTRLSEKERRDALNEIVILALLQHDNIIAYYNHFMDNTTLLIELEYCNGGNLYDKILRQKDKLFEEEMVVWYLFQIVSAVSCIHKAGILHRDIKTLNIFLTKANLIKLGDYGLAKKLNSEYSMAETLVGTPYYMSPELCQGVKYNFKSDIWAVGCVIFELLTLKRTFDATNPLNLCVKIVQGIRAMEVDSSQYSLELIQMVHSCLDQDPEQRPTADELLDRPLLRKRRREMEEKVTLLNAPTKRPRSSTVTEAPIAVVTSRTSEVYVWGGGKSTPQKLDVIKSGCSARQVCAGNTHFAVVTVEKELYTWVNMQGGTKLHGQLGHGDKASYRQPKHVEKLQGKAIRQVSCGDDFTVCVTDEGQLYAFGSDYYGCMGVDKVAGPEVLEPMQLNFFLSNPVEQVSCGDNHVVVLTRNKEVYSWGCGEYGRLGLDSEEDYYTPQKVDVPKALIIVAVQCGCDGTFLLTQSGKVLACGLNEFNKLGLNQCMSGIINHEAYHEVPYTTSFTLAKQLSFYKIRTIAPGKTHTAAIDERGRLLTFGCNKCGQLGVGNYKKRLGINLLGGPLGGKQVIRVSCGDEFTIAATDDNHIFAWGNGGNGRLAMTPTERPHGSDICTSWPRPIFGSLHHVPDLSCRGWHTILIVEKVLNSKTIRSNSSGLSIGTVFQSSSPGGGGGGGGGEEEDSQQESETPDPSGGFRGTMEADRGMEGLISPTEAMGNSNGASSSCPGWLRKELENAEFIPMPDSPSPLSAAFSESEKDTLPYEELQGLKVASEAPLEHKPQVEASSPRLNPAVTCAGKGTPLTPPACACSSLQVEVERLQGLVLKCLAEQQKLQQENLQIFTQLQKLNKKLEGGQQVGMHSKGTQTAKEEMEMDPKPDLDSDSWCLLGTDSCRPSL
# [11] = biological target: T4, Serine/threonine-protein kinase Nek9 (Homo sapiens); settings: at 1 µM
# [12] = biological target: Serine/threonine-protein kinase PLK1 (Homo sapiens) (UniProt P53350); settings: at 0.1 µM
# Sequence of Serine/threonine-protein kinase PLK1 (Homo sapiens) (P53350 whole entry): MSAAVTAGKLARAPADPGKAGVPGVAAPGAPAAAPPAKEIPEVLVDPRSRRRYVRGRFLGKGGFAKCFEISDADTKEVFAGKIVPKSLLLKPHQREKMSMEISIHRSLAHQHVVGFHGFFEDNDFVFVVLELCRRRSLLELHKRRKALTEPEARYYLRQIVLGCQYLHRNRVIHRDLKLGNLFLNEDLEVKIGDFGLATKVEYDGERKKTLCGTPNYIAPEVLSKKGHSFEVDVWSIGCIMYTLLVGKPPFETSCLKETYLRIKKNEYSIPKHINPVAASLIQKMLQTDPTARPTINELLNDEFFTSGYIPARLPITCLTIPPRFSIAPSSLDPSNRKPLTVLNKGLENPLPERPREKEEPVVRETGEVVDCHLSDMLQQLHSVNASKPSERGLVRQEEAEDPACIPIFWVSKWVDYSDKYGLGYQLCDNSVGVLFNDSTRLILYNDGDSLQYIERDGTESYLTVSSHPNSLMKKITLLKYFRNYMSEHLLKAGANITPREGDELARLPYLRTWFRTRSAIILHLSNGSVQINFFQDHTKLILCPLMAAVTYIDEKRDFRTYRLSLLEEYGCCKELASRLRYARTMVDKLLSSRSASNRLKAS
# [13] = biological target: Serine/threonine-protein kinase PLK1 (Homo sapiens) (UniProt P53350); settings: at 1 µM
# [14] = biological target: T5, Dual specificity protein kinase TTK (Homo sapiens) (UniProt P33981); settings: at 0.1 µM
# T5 sequence (whole entry): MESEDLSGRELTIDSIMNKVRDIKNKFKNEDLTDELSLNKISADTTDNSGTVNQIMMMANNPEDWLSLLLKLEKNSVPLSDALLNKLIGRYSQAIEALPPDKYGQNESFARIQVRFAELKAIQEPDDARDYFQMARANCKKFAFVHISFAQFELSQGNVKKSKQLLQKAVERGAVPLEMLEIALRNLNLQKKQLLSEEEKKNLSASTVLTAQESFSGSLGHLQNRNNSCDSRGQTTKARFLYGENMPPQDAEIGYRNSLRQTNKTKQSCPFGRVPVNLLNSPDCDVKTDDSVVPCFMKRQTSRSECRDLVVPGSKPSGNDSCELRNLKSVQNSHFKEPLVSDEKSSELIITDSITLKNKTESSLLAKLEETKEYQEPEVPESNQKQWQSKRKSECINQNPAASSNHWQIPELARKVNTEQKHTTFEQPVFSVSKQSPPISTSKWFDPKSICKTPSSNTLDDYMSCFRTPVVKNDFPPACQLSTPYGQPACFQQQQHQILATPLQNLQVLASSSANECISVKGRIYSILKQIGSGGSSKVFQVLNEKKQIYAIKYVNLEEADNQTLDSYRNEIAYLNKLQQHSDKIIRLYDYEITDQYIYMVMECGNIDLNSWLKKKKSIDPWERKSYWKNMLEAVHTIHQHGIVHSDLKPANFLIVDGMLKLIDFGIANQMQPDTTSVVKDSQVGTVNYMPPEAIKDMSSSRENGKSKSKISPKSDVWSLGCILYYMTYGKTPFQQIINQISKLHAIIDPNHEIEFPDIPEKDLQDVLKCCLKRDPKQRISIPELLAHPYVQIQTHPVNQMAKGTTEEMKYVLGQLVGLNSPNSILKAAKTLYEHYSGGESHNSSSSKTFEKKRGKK
# [15] = test system: T6, Receptor-type tyrosine-protein kinase FLT3 (Homo sapiens), P36888 [D835Y]; settings: at 1 µM
# T6 sequence (whole entry): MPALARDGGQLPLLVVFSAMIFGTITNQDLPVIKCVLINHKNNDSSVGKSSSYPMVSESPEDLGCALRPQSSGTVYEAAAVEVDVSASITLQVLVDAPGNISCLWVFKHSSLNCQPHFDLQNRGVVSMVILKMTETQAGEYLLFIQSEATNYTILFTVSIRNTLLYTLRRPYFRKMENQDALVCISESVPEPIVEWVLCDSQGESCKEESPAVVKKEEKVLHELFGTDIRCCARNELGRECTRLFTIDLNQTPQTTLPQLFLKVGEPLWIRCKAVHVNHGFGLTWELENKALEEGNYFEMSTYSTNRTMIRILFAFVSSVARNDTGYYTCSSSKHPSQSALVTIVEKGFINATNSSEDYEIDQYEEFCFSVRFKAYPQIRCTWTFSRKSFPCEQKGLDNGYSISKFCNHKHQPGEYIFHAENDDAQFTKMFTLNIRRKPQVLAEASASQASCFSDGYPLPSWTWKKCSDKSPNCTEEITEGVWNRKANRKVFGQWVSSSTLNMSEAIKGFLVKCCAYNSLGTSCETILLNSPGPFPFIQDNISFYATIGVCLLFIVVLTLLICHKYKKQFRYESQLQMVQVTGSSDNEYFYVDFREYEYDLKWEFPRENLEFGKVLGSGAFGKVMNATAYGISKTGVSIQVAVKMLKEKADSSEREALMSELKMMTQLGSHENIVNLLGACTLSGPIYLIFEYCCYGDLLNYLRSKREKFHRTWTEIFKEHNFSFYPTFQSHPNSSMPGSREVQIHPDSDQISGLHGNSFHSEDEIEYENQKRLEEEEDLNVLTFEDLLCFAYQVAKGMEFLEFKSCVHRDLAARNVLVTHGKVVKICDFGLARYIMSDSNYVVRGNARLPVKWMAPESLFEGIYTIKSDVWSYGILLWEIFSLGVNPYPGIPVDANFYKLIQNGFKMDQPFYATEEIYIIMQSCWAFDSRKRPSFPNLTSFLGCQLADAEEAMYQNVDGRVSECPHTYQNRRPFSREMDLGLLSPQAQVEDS
# [16] = biological target: Vascular endothelial growth factor receptor 3 (Homo sapiens) (UniProt P35916); settings: at 0.1 µM
# Sequence of Vascular endothelial growth factor receptor 3 (Homo sapiens) (P35916 whole entry): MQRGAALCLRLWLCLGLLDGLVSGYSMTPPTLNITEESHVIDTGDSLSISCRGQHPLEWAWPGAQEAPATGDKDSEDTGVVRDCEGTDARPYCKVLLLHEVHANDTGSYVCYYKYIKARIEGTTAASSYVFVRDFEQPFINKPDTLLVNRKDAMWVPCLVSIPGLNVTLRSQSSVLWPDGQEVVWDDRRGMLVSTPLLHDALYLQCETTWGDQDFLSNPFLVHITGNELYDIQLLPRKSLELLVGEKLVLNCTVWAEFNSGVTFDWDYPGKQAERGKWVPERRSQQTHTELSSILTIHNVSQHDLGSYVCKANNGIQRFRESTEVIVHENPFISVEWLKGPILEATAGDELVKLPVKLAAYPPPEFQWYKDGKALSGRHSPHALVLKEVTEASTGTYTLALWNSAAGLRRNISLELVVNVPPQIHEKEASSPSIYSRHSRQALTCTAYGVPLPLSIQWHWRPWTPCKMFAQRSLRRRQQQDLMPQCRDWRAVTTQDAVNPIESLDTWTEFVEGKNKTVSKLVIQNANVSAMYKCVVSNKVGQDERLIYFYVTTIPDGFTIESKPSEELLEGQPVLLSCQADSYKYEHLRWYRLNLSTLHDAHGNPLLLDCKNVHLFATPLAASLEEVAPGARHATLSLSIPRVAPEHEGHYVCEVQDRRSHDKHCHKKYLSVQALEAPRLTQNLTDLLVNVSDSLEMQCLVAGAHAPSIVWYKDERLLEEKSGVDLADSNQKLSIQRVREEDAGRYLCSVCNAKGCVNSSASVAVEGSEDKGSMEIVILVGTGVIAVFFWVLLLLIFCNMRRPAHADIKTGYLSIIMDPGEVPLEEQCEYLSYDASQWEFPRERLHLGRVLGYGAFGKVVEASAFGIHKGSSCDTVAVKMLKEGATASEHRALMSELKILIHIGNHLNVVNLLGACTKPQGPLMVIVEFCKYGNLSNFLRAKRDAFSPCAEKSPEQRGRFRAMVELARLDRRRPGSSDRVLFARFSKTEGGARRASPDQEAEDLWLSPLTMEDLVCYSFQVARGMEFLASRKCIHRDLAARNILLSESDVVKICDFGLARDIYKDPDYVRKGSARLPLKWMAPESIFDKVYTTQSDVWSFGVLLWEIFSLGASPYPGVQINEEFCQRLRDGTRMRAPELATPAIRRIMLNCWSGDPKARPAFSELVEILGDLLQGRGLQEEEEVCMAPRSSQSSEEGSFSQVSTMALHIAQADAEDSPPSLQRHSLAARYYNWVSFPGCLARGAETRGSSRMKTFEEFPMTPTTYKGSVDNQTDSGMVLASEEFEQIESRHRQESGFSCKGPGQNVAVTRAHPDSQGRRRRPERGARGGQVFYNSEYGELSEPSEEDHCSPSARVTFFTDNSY
# [17] = biological target: Vascular endothelial growth factor receptor 3 (Homo sapiens) (UniProt P35916); settings: at 1 µM
# [18] = biological target: Macrophage colony-stimulating factor 1 receptor (Homo sapiens) (UniProt P07333); settings: at 0.1 µM
# Sequence of Macrophage colony-stimulating factor 1 receptor (Homo sapiens) (P07333 whole entry): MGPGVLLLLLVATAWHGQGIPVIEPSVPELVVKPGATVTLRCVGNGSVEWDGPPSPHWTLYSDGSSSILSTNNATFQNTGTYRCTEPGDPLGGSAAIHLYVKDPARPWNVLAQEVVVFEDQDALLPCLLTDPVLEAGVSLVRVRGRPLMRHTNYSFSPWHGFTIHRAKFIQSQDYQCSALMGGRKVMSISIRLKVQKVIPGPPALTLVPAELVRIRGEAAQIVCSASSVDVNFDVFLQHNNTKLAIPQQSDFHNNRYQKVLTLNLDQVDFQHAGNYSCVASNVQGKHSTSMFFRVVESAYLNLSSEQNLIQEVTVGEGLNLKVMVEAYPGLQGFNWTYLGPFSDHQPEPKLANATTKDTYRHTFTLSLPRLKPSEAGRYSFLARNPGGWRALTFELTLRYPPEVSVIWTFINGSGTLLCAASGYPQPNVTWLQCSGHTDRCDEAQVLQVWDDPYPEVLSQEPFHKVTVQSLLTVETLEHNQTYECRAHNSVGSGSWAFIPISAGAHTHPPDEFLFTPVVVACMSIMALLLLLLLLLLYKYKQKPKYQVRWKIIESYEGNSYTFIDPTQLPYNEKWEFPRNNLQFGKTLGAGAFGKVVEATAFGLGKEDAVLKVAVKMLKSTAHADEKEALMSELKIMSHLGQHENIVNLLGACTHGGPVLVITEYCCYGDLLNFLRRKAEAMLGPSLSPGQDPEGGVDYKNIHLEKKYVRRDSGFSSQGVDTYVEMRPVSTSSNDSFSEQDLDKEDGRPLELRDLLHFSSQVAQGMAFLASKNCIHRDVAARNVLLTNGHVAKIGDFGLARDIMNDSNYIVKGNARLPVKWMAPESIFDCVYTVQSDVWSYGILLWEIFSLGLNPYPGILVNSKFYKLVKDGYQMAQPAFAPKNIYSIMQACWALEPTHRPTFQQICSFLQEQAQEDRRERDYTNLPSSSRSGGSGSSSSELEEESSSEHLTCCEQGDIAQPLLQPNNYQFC
# [19] = biological target: Macrophage colony-stimulating factor 1 receptor (Homo sapiens) (UniProt P07333); settings: at 1 µM
# [20] = biological target: Tyrosine-protein kinase Fyn (Homo sapiens) (UniProt P06241); settings: at 0.1 µM
# Sequence of Tyrosine-protein kinase Fyn (Homo sapiens) (P06241 2-537 limits assumed): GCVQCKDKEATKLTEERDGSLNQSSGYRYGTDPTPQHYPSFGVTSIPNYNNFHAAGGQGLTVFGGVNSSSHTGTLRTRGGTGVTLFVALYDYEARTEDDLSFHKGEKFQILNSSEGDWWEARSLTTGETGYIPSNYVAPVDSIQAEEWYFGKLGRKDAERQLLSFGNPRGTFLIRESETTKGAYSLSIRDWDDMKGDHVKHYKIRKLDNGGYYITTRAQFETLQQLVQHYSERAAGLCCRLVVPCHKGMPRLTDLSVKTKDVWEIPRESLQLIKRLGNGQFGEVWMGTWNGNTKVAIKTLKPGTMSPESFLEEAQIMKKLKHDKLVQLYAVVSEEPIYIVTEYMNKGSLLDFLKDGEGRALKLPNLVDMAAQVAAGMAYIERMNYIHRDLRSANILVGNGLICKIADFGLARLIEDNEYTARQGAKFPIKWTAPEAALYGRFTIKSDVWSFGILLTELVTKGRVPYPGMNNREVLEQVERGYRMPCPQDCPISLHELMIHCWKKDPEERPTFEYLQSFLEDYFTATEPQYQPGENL
compound,measurement,setting,value
CCn1c(-c2nonc2N)nc2c(C#CC(C)(C)O)nc(OC[C@H](N)c3ccccc3)cc21,inhibition,[1],37.9%
same,inhibition,[2],2.39%
same,inhibition,[3],2.81%
same,inhibition,[4],2.31%
same,inhibition,[5],4.1%
same,inhibition,[6],-0.95%
same,inhibition,[7],1.56%
same,inhibition,[8],1.87%
same,inhibition,[9],3.72%
same,inhibition,[10],6.95%
same,inhibition,[11],3.62%
same,inhibition,[12],3.81%
same,inhibition,[13],7.68%
same,inhibition,[14],7.61%
same,inhibition,[15],1.02%
same,inhibition,[16],16.6%
same,inhibition,[17],62.6%
same,inhibition,[18],3.84%
same,inhibition,[19],5.51%
same,inhibition,[20],2.39%
